# Calls of active or inactive are those of the source. Unless noted, the rule behind the calls is not given here.
# Assays:
# [1] = system: XIP peptide (Xip251-270) binding; test: XIP fragment 251-270 binding compounds – biochemical, small-molecule microarray, fluorescence 635/667 nm, 0.1 µg/mL protein, primary screen (AID 1182); details: fluorescent protein binding, 635 nm, higher = more signal, called active from +8 up or from −8 down
# XIP peptide (Xip251-270) = test: compounds binding XIP fragment 251-270 – biochemical, small-molecule microarray, fluorescence 635/667 nm, 0.5 µg/mL protein, primary screen (AID 1183); details: fluorescence 635 nm, higher = more signal
# [2] = blood-stage malaria parasite viability loss – strain 3D7, DAPI fluorescence, 100 nL, primary screen (AID 1184);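 note: parasites grown inside human red blood cells in medium with human serum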; details: P. falciparum 3D7 growth, 3 d, higher = more signal
# [3] = molecular target: Homeobox protein Hox-A13 (Mus musculus) (UniProt Q62424); test: disruptors of Hoxa13 oligonucleotide interaction – biochemical, fluorescence polarization, labeled oligonucleotide, primary screen (AID 1185); details: Hoxa13:DNA binding, 15 min, higher = more signal, called active from +8 up or from −8 down
# [4] = blockers of DNA damage checkpoint Chk1 activation – imaging, HeLa, hydroxyurea, phospho-Chk1 antibody, percent positive cells, primary screen (AID 1186); details: hydroxyurea-induced phospho-Chk1 immunofluorescence imaging, higher = more signal
# [5] = blockers of DNA damage checkpoint Chk1 activation – imaging, HeLa, hydroxyurea, phospho-Chk1 nuclear intensity, primary screen (AID 1187); details: hydroxyurea-induced phospho-Chk1 immunofluorescence imaging, higher = more signal
# Sequence of Homeobox protein Hox-A13 (Mus musculus) (Q62424 whole entry, looked up): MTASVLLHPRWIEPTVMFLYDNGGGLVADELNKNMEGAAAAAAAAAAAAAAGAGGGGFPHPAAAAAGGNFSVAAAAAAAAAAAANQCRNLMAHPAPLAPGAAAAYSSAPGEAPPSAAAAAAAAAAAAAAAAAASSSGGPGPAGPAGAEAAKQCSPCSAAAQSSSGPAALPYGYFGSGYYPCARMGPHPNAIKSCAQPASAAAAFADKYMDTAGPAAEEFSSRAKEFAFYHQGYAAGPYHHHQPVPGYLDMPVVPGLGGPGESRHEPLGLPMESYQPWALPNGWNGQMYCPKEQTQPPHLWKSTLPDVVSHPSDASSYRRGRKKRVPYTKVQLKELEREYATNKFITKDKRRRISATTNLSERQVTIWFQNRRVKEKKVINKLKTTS
Compound,composite z-score [1],composite z-score (XIP peptide (Xip251-270)),z-score [2],z-score [3],z-score [4],z-score [5]
CC(=O)NCCCC[C@@H]1NC(=O)[C@@H]2C[C@H](C(=O)NCCCCN(C)C)[C@H](c3cccc(OCCO)c3)N2C1=O,0.172 (inactive),0.237,-0.363,-1.75 (inactive),-0.281 (inactive),-0.0329 (inactive)
COc1ccc(CCNC(=O)[C@@H]2c3ccccc3C(=O)N(C3Cc4ccccc4C3)[C@H]2c2ccc(CO)cc2)cc1,1.14 (inactive),0.219,-0.268,-3.47 (inactive),-0.222 (inactive),-0.28 (inactive)
COc1ccc(CCNC(=O)[C@@]2(Sc3ccc(C)cc3)CC(=O)N(C3CCCCC3)[C@@H]2c2ccc(CO)cc2I)cc1,0.0537 (inactive),0.753,-2.12,-1.88 (inactive),0.431 (inactive),1.23 (inactive)
CCN(CC)c1ccc(N2CC=CC34O[C@@H]5/C=C\CCC(C)OC(=O)C5[C@H]3C(=O)N(C(CO)C(C)C)[C@@H]4C2=O)cc1 (some centres not stated),0.0003 (inactive),-0.431,-0.214,-6.03 (inactive),0.0858 (inactive),0.0174 (inactive)
COc1ccc([Si](C)(C)[C@H]2[C@H](CCn3cc([C@H](O)c4ccccc4)nn3)O[C@@]3(C(=O)N(Cc4cccc(N5CCOC5=O)c4)c4ccccc43)[C@@H]2C)cc1,-0.44 (inactive),0.548,-1.54,-3.83 (inactive),-0.056 (inactive),0.324 (inactive)
O=C1OCCC/C=C\[C@H]2OC34C=CCN(c5ccc6ccccc6c5)C(=O)[C@H]3N(CCCCCCO)C(=O)[C@@H]4C12 (some centres not stated),0.346 (inactive),0.0339,-0.577,-5.08 (inactive),-0.833 (inactive),-0.428 (inactive)
CC(C)C(=C=CC[C@@H](O)c1ccccc1OCCO)CCO,0.305 (inactive),-0.161,-0.637,-2.91 (inactive),-0.306 (inactive),0.231 (inactive)
CN(C)C(=O)[C@]1(Cc2ccccc2N=[N+]=[N-])N=C(c2ccc(OCCCO)cc2)O[C@@H]1c1ccccc1,1.03 (inactive),0.383,-2.02,-6.21 (inactive),-0.879 (inactive),-1.26 (inactive)
COCCOC(=O)N1C(=O)[C@@]2(c3cc(C#CCCO)ccc31)[C@H](C(=O)Nc1nc3ccccc3s1)[C@H]1C(=O)O[C@H](c3ccccc3)[C@H](c3ccccc3)N1[C@@H]2c1ccc(OCCO)cc1,0.886 (inactive),0.744,-1.12,0.518 (inactive),-0.502 (inactive),-0.558 (inactive)
O=C(NCc1ccccc1)[C@@]1(CCS(=O)(=O)c2ccccc2)N=C(c2ccc(OCCCO)cc2)O[C@H]1c1ccccc1,0.429 (inactive),0.565,-2.05,-1.15 (inactive),-0.751 (inactive),-0.64 (inactive)
C=C(/C(=C/C[C@@H](OC(C)=O)c1ccc(OCCO)cc1)c1cnc2ccccc2c1)C(C)C,0.174 (inactive),0.178,-3,-4.09 (inactive),-1.03 (inactive),-0.163 (inactive)
COc1ccc([Si](C)(C)[C@H]2[C@H](CCO)O[C@@]3(C(=O)N(Cc4ccc(N5C(=O)COc6ccccc65)cc4)c4ccccc43)[C@@H]2C)cc1,0.0409 (inactive),0.254,-1.95,-0.911 (inactive),-0.661 (inactive),-1.02 (inactive)
CS(=O)(=O)CCOC(=O)C1=CC(CCCO)=CC(c2ccc(CN3CCCC3)cc2)N(Cc2cc3c(cc2Br)OCO3)C=C1C(=O)OCCS(C)(=O)=O (configuration not stated),0.597 (inactive),0.732,-2.66,-0.776 (inactive),-1.45 (inactive),-0.549 (inactive)
CC(C)C[C@@H]1NC(=O)[C@H]2C[C@@H](C(=O)NCCCCCCN(C)C)[C@@H](c3ccc(O)cc3)N2C1=O,1.2 (inactive),0.876,1.26,-1.57 (inactive),0.731 (inactive),0.387 (inactive)
COc1ccc([Si](C)(C)[C@H]2[C@H](CCO)O[C@@]3(C(=O)N(C)c4c(Br)cc(C)cc43)[C@@H]2C)cc1,0.307 (inactive),0.837,-2.71,-5.78 (inactive),-1.08 (inactive),-1.73 (inactive)
C=C(COC)/C(=C/C[C@H](OC(=O)c1ccncc1)c1ccc(OCCO)cc1)c1cnc2ccccc2c1,0.908 (inactive),0.791,-2.77,-4.16 (inactive),0.157 (inactive),0.313 (inactive)
C=CCN(Cc1ccccc1)C(=O)C(c1cccs1)N(CCOCCO)C(=O)/C=C\C(=O)O (configuration not stated),-0.467 (inactive),-0.573,-0.205,-1.25 (inactive),-1.41 (inactive),-0.806 (inactive)
